Laboratory results: PubChem BioAssay (NCI)
Compounds without any hit were thinned out: in the full panel of roughly 79,000, 15% have a hit. Calls of active or inactive are those of the source. Cut-off read from the data, not from the text of the source: active = growth inhibition above about 70%; inactive = the rest.

Tests used:
[1] = NCI Yeast Anticancer Drug Screen. Data for the rad50 strain (AID 155);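 note: 0% = growth of vehicle-only cultures of the same strain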; conditions: S. cerevisiae rad50 strain growth inhibition; at 50.0 µM; active compounds read high
Outline: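 Inhibition values express reduced yeast growth in compound-treated cultures relative to vehicle-treated controls.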

[2] = NCI Yeast Anticancer Drug Screen. Data for the mec2-1 strain (AID 157); conditions: S. cerevisiae mec2-1 strain, at 50.0 µM, active compounds read high
Outline: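 Compounds were applied to mec2-1 yeast cells. Their growth was then compared with that of vehicle-treated cultures to give growth inhibition.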

[3] = NCI Yeast Anticancer Drug Screen. Data for the sgs1 mgt1 strain (AID 161);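 note: 0% = growth of cultures given vehicle only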; conditions: S. cerevisiae sgs1 mgt1 strain, at 50.0 µM, active compounds read high
Outline: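 Percent growth inhibition was derived by comparing compound-exposed mutant yeast with vehicle-exposed cultures. The strain carries alterations in DNA damage repair.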

[4] = NCI Yeast Anticancer Drug Screen. Data for the cln2 rad14 strain (AID 165);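 note: 0% = growth equal to vehicle treated cultures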; conditions: S. cerevisiae cln2 rad14 strain, at 50.0 µM, active compounds read high
Outline: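 Strain: cln2 rad14 yeast, altered in cell cycle control and DNA damage repair. Read-out: growth inhibition vs vehicle.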

[5] = NCI Yeast Anticancer Drug Screen. Data for the bub3 strain (AID 167); conditions: S. cerevisiae bub3 mutant strain, at 50.0 µM, active compounds read high
Outline: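 Steps: expose the mutant yeast strain to compound; grow alongside vehicle-treated cultures; measure growth; express inhibition against the vehicle cultures.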

[6] = NCI Yeast Anticancer Drug Screen. Data for the mlh1 rad18 strain (AID 175); conditions: S. cerevisiae mlh1 rad18 strain growth inhibition; at 50.0 µM; active compounds read high
Outline: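 A repair-deficient yeast strain is exposed to test compound, and growth is scored relative to vehicle-treated controls.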

Measured: growth inhibition

COC(=O)[C@H]1[C@H]2CCOC1(c1cc(OC)c(OC)c(OC)c1)c1cc3c(cc1[C@H]2O)OCO3
inactive: [1] -5.55% | [2] -63% | [3] -21.6% | [4] -14.3% | [5] -38% | [6] -0.6%

CC(=N\[O-])/C(C)=N/[O-].CC(=N\[O-])/C(C)=N/[O-].[Cu+2]
inactive: [1] 42.8% | [2] 22.9% | [3] 15% | [4] -18.9% | [5] 33.5% | [6] 29.2%

CC(C)(C)SCC(NC(=O)OCc1ccccc1)C(=O)O (configuration not stated)
inactive: [1] 10.8% | [2] 1.7% | [3] 14.3% | [4] 18.9% | [5] 4.25% | [6] 7%

CC1(C)C(=O)CC[C@@]2(C)C1=CC[C@@H]1[C@@H]2CC[C@@]2(C)[C@H]1CC[C@]2(C)O
inactive: [1] 5.75% | [2] -14.8% | [3] 11.6% | [4] -21% | [5] 3.8% | [6] 7.05%

O=P(O)(O)SP(=O)(O)O.[Zn+2]
inactive: [1] -20.9% | [2] 9.55% | [3] -15.8% | [4] -8.7% | [5] -12.6% | [6] -1.35%

CCCCCCCCCCCCCCCC[As](CCCCCCCCCCCCCCCC)SC1OC(COC(C)=O)C(OC(C)=O)C(OC(C)=O)C1OC(C)=O (configuration not stated)
inactive: [1] 6.55% | [2] 3.55% | [3] 19.9% | [4] -4.7% | [5] 1.5% | [6] 3.55%

CC(C)C(Br)C(=O)O (configuration not stated)
inactive: [1] -6.85% | [2] -16.6% | [3] -21.1% | [4] -41.5% | [5] -9.5% | [6] 2.1%

Oc1ccccc1I
inactive: [1] 11.9% | [2] 4.85% | [3] -57% | [4] -8.7% | [5] -42.9% | [6] -14.2%

CC[C@H]1CN2CCc3cc(OC)c(OC)cc3[C@@H]2C[C@@H]1C[C@H]1NCCc2c1[nH]c1ccc(O)cc21
inactive: [1] -16.8% | [2] 17.3% | [3] -19.9% | [4] -8.65% | [5] -26.9% | [6] 7.7%

COc1ccc2c(c1OC)C[N+]1(C)CCc3cc4c(cc3C1=C2)OCO4 (configuration not stated)
inactive: [1] 21.6% | [2] -0.5% | [3] -12.8% | [4] -1.95% | [5] -2.2% | [6] -2%

O=C1NCCCC1(Cl)Cl
inactive: [1] 4.75% | [2] -1.25% | [3] 4.2% | [4] -16.3% | [5] -10.6% | [6] 13.2%

Cn1nc2ccc3nccc(NCCNCCCl)c3c2n1
inactive: [1] 6.95% | [2] -30.8% | [3] -22.1% | [4] 2.7% | [5] -19.2% | [6] -20.8%

O=[As](O)(O)c1ccc(N=Nc2ccc([As](=O)(O)O)cc2)cc1
inactive: [1] -0.35% | [2] 11.1% | [3] -15.9% | [4] 6.8% | [5] -22.5% | [6] -16.6%

Cc1cc(O)c2c(c1)OC(C)(C)C1=C2CC(C)CC1 (configuration not stated)
inactive: [1] -6.4% | [2] 10.8% | [3] -1.05% | [4] -52.8% | [5] -16.1% | [6] -21.9%

Cn1nnc(C(N)=O)n1
inactive: [1] -9.65% | [2] -15.2% | [3] -15.8% | [4] -12.8% | [5] -4.2% | [6] -18.8%

CCC(CCl)NC(CC(C)C)CC(C)C (configuration not stated)
inactive: [1] -1.95% | [2] 2.95% | [3] -6.75% | [4] -10.5% | [5] -4.7% | [6] -10.8%

O=C(NCC(O)CO)c1ccc(N(CCCl)CCCl)c([N+](=O)[O-])c1[N+](=O)[O-] (configuration not stated)
inactive: [1] 17.1% | [2] 4.7% | [3] 16.3% | [4] 8.1% | [5] 12.7% | [6] 17.1%

CC(C)c1cc2c(c(O)c1O)[C@@]1(C(=O)O)CCCC(C)(C)[C@@H]1CC2
active: [1] 91.8% | [2] 93.5% | [3] 93.3% | [4] 92% | [5] 92.3% | [6] 92.3%

Cc1ccc2cc3c(ccc4ccccc43)c3c2c1CC3
inactive: [1] -9.05% | [2] -23.9% | [3] -2.75% | [4] -3.4% | [5] 13.3% | [6] 1.85%

O=S(=O)(O)O.[In]
inactive: [1] 22.2% | [2] 41.6% | [3] 39.1% | [4] 10.1% | [5] 26.5% | [6] 15.1%

O[C@H]1[C@H](O)[C@@H](O)CN2CC[C@H](O)[C@H]12
inactive: [1] -25.9% | [2] -24.1% | [3] -18.1% | [4] -4.1% | [5] -9.05% | [6] -24.6%

COP1(=S)OCC2OC(n3cc(C)c(=O)[nH]c3=O)CC2O1 (configuration not stated)
inactive: [1] 0.55% | [2] -17.2% | [3] -12.8% | [4] -9.1% | [5] 23.1% | [6] -9.25%

O=C(Nc1cc(Cl)c(Cl)cc1Cl)C(=O)C1C(=O)NC(=S)NC1=O
inactive: [1] 0.35% | [2] -8.2% | [3] -9% | [4] 9.75% | [5] 12.9% | [6] -22.4%

CC1=CP(=O)(OC(C)C)CC(C)=C1Cl (configuration not stated)
inactive: [1] 33.7% | [2] -6.9% | [3] -11.4% | [4] -9.55% | [5] -25.8% | [6] 20.8%

O=NN1CCCS1(=O)=O
inactive: [1] 21.2% | [2] 17.9% | [3] 15.8% | [4] 14.3% | [5] 3.95% | [6] 18.8%

COc1cc(C=Nc2ccc(C(=O)O)c(O)c2)ccc1N(CCCl)CCCl
inactive: [1] 60.8% | [2] 15.1% | [3] 65.2% | [4] 41% | [5] -3.95% | [6] 48.8%

CC(=O)c1cn(Cc2ccccc2)c2ccccc12
inactive: [1] 5.75% | [2] -14.2% | [3] -6.7% | [4] -73.5% | [5] -19.6% | [6] -2.9%

CC(C)=CCC1=C(OOC2=C(CC=C(C)C)C(=O)c3ccccc3C2=O)C(=O)c2ccccc2C1=O
inactive: [1] 36.8% | [2] 23.8% | [3] 43% | [4] 11.1% | [5] 5.05% | [6] 5.7%

NC(=O)Cc1ccccc1
inactive: [1] -17.1% | [2] -14.9% | [3] -6.55% | [4] 8.75% | [5] -2.45% | [6] 24.9%

Oc1ccc(CC2NCCc3cc(O)c(O)cc32)cc1O (configuration not stated)
inactive: [1] 17.5% | [2] -4.15% | [3] 26.3% | [4] 24.3% | [5] 26.4% | [6] 23.1%

Cc1cc(CCl)cc(=O)[nH]1
inactive: [1] -9.75% | [2] -0.7% | [3] -7.55% | [4] -8.9% | [5] -20.6% | [6] 12.2%

CSCCC(N)C(=O)O.[Pb] (configuration not stated)
inactive: [1] -17.9% | [2] -10.3% | [3] 13.1% | [4] -40.4% | [5] -12.4% | [6] -20.2%

C/C=C1\C[C@@H]2C(OC)Nc3cc(O)c(OC)cc3C(=O)N2C1 (some centres not stated)
active: [1] 77.5% | [2] 70.7% | [3] 84% | [5] 81.3%
inactive: [4] 56.9% | [6] 31.7%

CC(C)=CC1C(C(=O)OCc2cc3c(cc2Cl)OCO3)C1(C)C (configuration not stated)
inactive: [1] 8.65% | [2] 12.1% | [3] -15.2% | [4] -48.9% | [5] 14.9% | [6] -3.9%

CN1CCc2cc3c(cc2[C@H]1[C@@H]1OC(=O)c2c1ccc1c2OCO1)OCO3
inactive: [1] -11.4% | [2] -38.5% | [3] -26% | [4] -0.25% | [5] -29.1% | [6] -41%

COC(=O)CP(=O)(OC)OC
inactive: [1] 5.3% | [2] -24.1% | [3] 1.8% | [4] -3.15% | [5] 1% | [6] 7.2%

CCC1(O)CC(OC2CC(N(C)C)C(OC3CC(O)C(OC4CCC(=O)C(C)O4)C(C)O3)C(C)O2)c2c(cc3c(c2O)C(=O)c2c(O)ccc(O)c2C3=O)C1C(=O)OC (configuration not stated)
active: [1] 88.8% | [2] 90.9% | [3] 90.5% | [4] 88.4% | [5] 90% | [6] 89%

N#CC(C#N)C1CN2CCC1CC2 (configuration not stated)
inactive: [1] 1.95% | [2] 13.3% | [3] 15.6% | [4] 24.5% | [5] 4.9% | [6] -26.6%

O.O.[Cl][Pt+2][Cl].[NH-]CC[NH-]
inactive: [1] 23.6% | [2] 10.7% | [3] -2.15% | [4] 41.5% | [5] 16% | [6] 9.85%

Cc1ccc(NC(=O)N(C)N=O)cc1
inactive: [1] -3.5% | [2] 5.5% | [3] -4.3% | [4] -11.3% | [5] -6.05% | [6] -4.45%

COC(=O)/C=C/[C@H]1[C@H](C)N1S(=O)(=O)c1ccc(C)cc1 (some centres not stated)
inactive: [1] 8.75% | [2] 20.1% | [3] 14.8% | [4] 4.4% | [5] -22.6% | [6] -7.25%

CCCC[S][Sn-]([CH2]CCC)([CH2]CCC)[CH2]CCC
active: [1] 98.7% | [2] 98.7% | [3] 99.2% | [4] 98.5% | [5] 99% | [6] 99%
